According to PubChem BioAssay (NCATS):
“And” between values parts separate entries of the source, which are not always exact repeats. Identical values can stand only once. Results filed as inconclusive are left out. The source made the active and inactive calls. Unless noted, the call rests on the fitted dose curve; in most records, active means well fitted curve in the direction sought with a large enough effect; inconclusive means small, poorly fitted or top-dose-only effect, or another doubt; inactive means no such curve, though single readings can be large; an effect the other way counts as inactive or inconclusive.

Tests used:
[1] = qHTS for inhibitors of adenylyl cyclases using a fission yeast platform: a pilot screen against the NCATS LOPAC library (AID 1347410)
Method in brief: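 Fission yeast qHTS: CHP2027 cells (AC9-GNAS-PDE4D2, fbp1-GFP), 5x10^6 cells/mL working density, EMM + His/Lys/Ura; LOPAC at up to 57 µM final; 18 h dark, 30C; GFP by laser cytometry. DPI positive control, DMSO vehicle.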

[2] = qHTS to identify inhibitors of the type 1 interferon - major histocompatibility complex class I in skeletal muscle: primary screen against the NCATS Mechanism Interrogation Plate v5.0 (MIPE) Libary (AID 1347411); further: nearly all actives have a fitted effect of over 65% in size; further: potency means the concentration at half of the fitted maximal effect
Method in brief: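 IFN-beta-driven (4 ng/ml) HLA-B-HiBit expression in CRISPR-tagged C25cl48 myoblasts; compounds 11-pt, 1:3, max 46 uM, 24 hr exposure; lytic NanoLuc complementation luminescence.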

[3] = biological target: Single-stranded DNA cytosine deaminase (Homo sapiens) (UniProt Q9GZX7); assay: Validation qHTS assay for inhibitors of Activation Induced Cytidine Deaminase (AID): AID signal (AID 1347429)
Method in brief: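 Compounds (up to 114 uM final) are tested against AID plus UDG using DJC20/DJC23 FRET substrate. Reactions incubate 4 hr at room temperature, receive NaOH for 30 min, and are read at Ex 540/Em 590 nm.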

[4] = Primary qHTS for inhibitors of La Crosse Virus (LACV) - induced cell death in SH-SY5Y cells (AID 1508616);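 further: top concentration of the series differs between compounds; higher means more rescue of cells from virus-induced death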
Method in brief: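 Screening measures cell viability in LACV-infected SH-SY5Y cultures. Compound was added before virus (0.01 MOI), and ATP was detected by luminescence 6 days later.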

[5] = biological target: Calcium and integrin-binding protein 1 (Homo sapiens) (UniProt Q99828); assay: Validation qHTS for Identification of Calcium Integrin Binding protein 1 (CIB1) Competitor (AID 1508618)
Method in brief: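 Fluorescence polarization with 1 uM CIB1-GST and 100 nM FITC-alphaIIb peptide in HEPES pH 7.4, NaCl, 5 mM CaCl2, Tween20. Compounds at up to 114 uM final, preincubated with protein 15 min; read after 15 min more at RT.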

[6] = biological target: Calcium and integrin-binding protein 1 (Homo sapiens) (UniProt Q99828); assay: Primary qHTS for Identification of Calcium Integrin Binding Protein 1 (CIB1) Competitor (AID 1508620);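 further: GST tagged CIB1 binding a fluorescein labelled alphaIIb integrin peptide tracer; top concentration of the series differs between compounds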
Method in brief: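 CIB1-GST (1 uM final) and compound incubated 15 min at room temperature before adding FITC-alphaIIb peptide tracer (100 nM final). Competition for binding read by fluorescence polarization (ex 480, em 540) after another 15 min at room temperature.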

[7] = Primary qHTS for small molecule stabilizers of the endoplasmic reticulum resident proteome: Secreted ER Calcium Modulated Protein (SERCaMP) assay (AID 1508630)
Method in brief: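 The SH-SY5Y reporter protocol was run at 3 concentrations up to 38.3 uM (primary) or 11 concentrations (follow-up): 16 h compound, 100 nM thapsigargin for 4 h, then extracellular luciferase luminescence.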

[8] = Primary qHTS for inhibitors of nuclear receptor binding SET domain protein 2 (NSD2) in an isogenic RCH-ACV NSD2 p.E1099K mutant (9B) (AID 1645876); further: nearly all actives have a fitted effect of over 70% in size; further: potency means the concentration at half of the fitted maximal effect
[9] = Primary qHTS for inhibitors of nuclear receptor binding SET domain protein 2 (NSD2) in an RCH-ACV wild type WT cells (2C) (AID 1645877); further: nearly all actives have a fitted effect of over 70% in size; further: potency means the concentration at half of the fitted maximal effect
Papain (Carica papaya) = Papain (Carica papaya) (UniProt P00784); assay: Primary qHTS assay for inhibitors of the protease papain (AID 1645873);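 further: papain turnover of Z-FR-AMC read as the AMC fluorescence gain over 10 min; series mostly up to about 50 µM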
[10] = biological target: Cytochrome P450 2D6 (Homo sapiens) (UniProt P10635); assay: Cytochrome P450 family 2 subfamily D member 6 (CYP2D6) small molecule antagonists: luciferase biochemical (cell-free) qHTS assay (AID 1645840; active means well fitted curve in the direction sought with a large enough effect in the repeat runs; an effect the other way counts as inactive or inconclusive; further: nearly all actives have a fitted effect of over 55% in size; further: potency means the concentration at half of the fitted maximal effect)
Method in brief: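 P450-Glo CYP2D6 system: proluciferin substrate converted by enzyme to luciferin, read by luminescence proportional to activity. Enzyme-substrate mix with compound 10 min at room temperature, then NADPH regeneration 1 h before detection reagent.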

[11] = biological target: Protein phosphatase 1D (Homo sapiens) (UniProt O15297); assay: RapidFire Mass Spectrometry qHTS Assay for Modulators of WT P53-Induced Phosphatase 1 (WIP1) (AID 1347424);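 further: amount of dephosphorylated VEPPL-S-QETFS peptide product formed by WIP1; series mostly up to about 63 µM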
Method in brief: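 RapidFire mass spectrometry measured dephosphorylated peptide after 5 min room-temperature reaction of 2 uM VEPPL-pS-QETFS with 10 nM WIP1 (50 mM Tris-HCl pH 7.5, 30 mM MgCl2, 0.1 mM EGTA, BSA), following 1 hr compound preincubation; 1 uM isotope-labelled product standard.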

[12] = biological target: Protein phosphatase 1D (Homo sapiens) (UniProt O15297); assay: Rhodamine-PBP qHTS Assay for Modulators of WT P53-Induced Phosphatase 1 (WIP1) (AID 1347425)
Method in brief: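 WIP1 (5 nM final) was preincubated with compound for 1 hour at room temperature. It then dephosphorylated 10 uM VEPPL-pS-QETFS peptide in Tris-HCl pH 7.5 with 30 mM MgCl2. Released Pi was detected by 10 uM Rh-PBP fluorescence (ex 525/em 598 nm) read at 1-min intervals for 11 min, as delta f1 - f0.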

[13] = A High-Content qHTS Against Drug Library for the Identification of Small Molecules that Inhibit DYT1 Early Onset Primary Dystonia-Associated Cell Pathology (AID 1645839; calls by dose curve; further: series mostly up to about 46 µM)
Method in brief: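 High-content imaging quantified EGFP-TorsinA mislocalization in HEK293-derived cells inducibly expressing DYT1 mutant torsinA, after 48 h exposure to compound given together with tetracycline induction. Cell count served as a toxicity channel alongside %pathology.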

[14] = biological target: Cytochrome P450 2C9 (Homo sapiens) (UniProt P11712); assay: Cytochrome P450 family 2 subfamily C member 9 (CYP2C9) small molecule antagonists: luciferase biochemical (cell-free) qHTS assay (AID 1645842; active means well fitted curve in the direction sought with a large enough effect in the repeat runs; an effect the other way counts as inactive or inconclusive; further: potency means the concentration at half of the fitted maximal effect; nearly all actives have a fitted effect of over 55% in size)
Method in brief: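 P450-Glo CYP2C9 system: proluciferin substrate with enzyme in mix containing 0.4% BSA, 10 min at room temperature, then NADPH regeneration solution added and incubated 1 h at 37C. Detection reagent stopped reaction; luminescence read after 20 min as RLU.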

Measured: Potency

Papain (Carica papaya), sequence (P00784 whole entry, looked up): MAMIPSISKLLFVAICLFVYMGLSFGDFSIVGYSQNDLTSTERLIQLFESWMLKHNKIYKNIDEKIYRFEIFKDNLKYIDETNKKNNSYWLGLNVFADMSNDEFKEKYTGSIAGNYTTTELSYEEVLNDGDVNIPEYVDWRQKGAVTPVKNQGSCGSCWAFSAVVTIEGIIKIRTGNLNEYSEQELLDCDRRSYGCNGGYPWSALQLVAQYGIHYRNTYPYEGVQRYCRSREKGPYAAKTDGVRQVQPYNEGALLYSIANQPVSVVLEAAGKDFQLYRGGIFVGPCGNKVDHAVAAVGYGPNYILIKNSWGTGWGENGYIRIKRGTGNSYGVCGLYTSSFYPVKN
Single-stranded DNA cytosine deaminase (Homo sapiens), sequence (Q9GZX7 whole entry, looked up): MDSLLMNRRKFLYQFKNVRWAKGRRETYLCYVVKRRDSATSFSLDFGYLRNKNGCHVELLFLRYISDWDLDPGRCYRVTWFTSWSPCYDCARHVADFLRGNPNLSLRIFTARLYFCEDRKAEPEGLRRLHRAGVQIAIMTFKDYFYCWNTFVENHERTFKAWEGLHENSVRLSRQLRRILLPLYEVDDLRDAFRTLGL
Calcium and integrin-binding protein 1 (Homo sapiens), sequence (Q99828 whole entry, looked up): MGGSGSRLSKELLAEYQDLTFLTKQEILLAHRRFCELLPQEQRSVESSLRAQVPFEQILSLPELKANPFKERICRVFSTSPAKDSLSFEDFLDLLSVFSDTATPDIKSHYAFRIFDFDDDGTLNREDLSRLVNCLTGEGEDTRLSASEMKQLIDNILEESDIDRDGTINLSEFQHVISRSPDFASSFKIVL
Cytochrome P450 2D6 (Homo sapiens), sequence (P10635 whole entry, looked up): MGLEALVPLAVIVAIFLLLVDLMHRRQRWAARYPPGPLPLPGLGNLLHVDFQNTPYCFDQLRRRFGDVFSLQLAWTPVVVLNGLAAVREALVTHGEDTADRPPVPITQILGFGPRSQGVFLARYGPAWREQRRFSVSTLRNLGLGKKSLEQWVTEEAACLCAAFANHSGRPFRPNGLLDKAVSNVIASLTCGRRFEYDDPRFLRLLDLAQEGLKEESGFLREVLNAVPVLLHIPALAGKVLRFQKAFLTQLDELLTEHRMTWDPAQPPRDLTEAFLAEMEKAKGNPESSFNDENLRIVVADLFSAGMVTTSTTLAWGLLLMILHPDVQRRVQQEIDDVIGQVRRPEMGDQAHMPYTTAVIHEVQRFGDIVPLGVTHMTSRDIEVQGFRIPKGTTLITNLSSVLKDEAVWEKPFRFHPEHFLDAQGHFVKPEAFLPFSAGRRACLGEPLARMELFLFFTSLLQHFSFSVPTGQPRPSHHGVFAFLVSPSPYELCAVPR
Cytochrome P450 2C9 (Homo sapiens), sequence (P11712 whole entry, looked up): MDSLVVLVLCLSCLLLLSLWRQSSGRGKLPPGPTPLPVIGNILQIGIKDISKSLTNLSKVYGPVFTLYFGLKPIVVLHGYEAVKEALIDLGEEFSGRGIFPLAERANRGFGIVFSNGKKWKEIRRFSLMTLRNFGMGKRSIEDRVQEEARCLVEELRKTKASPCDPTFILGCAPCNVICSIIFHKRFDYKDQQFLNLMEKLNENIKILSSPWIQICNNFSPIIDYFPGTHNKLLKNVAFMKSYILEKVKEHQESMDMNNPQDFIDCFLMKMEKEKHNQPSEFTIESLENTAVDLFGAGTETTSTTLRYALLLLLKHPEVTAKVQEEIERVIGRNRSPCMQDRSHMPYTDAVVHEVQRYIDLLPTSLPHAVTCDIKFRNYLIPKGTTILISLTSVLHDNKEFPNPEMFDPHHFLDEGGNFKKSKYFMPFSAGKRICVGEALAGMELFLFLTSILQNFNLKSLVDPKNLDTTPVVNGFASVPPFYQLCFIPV
Protein phosphatase 1D (Homo sapiens), sequence (O15297 whole entry, looked up): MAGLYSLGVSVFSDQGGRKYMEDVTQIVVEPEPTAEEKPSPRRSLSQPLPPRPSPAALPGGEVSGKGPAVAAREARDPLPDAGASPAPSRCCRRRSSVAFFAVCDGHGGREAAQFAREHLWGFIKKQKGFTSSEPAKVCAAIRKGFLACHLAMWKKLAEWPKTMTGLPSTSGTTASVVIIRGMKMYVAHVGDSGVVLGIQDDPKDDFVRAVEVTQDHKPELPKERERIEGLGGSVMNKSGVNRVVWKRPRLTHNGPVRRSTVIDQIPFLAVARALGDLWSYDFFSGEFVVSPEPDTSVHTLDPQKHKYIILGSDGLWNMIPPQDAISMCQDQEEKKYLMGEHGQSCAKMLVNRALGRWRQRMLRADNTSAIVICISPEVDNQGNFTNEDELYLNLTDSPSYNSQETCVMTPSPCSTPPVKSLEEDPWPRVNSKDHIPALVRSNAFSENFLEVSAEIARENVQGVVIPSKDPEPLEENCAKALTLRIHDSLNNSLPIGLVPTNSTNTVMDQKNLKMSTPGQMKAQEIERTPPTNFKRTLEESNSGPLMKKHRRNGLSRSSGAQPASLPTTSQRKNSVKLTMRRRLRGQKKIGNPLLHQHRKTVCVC

COc1cc2c(cc1OC)C1CC(=O)C(CC(C)C)CN1CC2 (centres undefined)
not listed: Papain (Carica papaya) | [10] | [11] | [12] | [13] | [14]
inactive: all other assays above

O=C1c2c(O)cc(O)cc2OC(c2ccc(O)c(O)c2)C1O (centres undefined)
inactive: [1] | [2] | [3] | [4] | Papain (Carica papaya)

CCOC(=O)C1=C(O)C(=O)N(Cc2ccccc2)C1
inactive: [1] | [2] | [5] | [6] | [7] | Papain (Carica papaya) | [8] | [9]

Cc1cccc(C#Cc2ccccc2)n1
inactive: [1] | [3] | [4] | [5] | [6] | [7]

O=c1ccc2ccc(O)c(O)c2o1
inactive: [1] | [3] | [4] | [6] | [7] | [10]

O=C1c2ccccc2-c2n[nH]c3cccc1c23
active: [2] 16.5 µM | [8] 11.8 µM and 14.6 µM | [9] 13.2 µM and 14.6 µM
inactive: [1] | [4] | [7] | Papain (Carica papaya)

C[C@@H](c1ncncc1F)[C@](O)(Cn1cncn1)c1ccc(F)cc1F
inactive: [1] | [2] | [5] | [6] | [7] | [10] | Papain (Carica papaya)

CC1(C)NC(=O)N(c2ccc([N+](=O)[O-])c(C(F)(F)F)c2)C1=O
active: [14] 7.76 µM and 6.01 µM
not listed: [9]
inactive: all other assays above

CN(C)C(=O)[C@H](O)[C@H](Cc1ccccc1)NC(=O)c1cc2cc(Cl)ccc2[nH]1
inactive: [1] | [2] | [5] | [6] | [7] | Papain (Carica papaya)

Cc1c(OCC(F)(F)F)ccnc1CS(=O)c1nc2ccccc2[nH]1 (centres undefined)
active: [10] 389 nM and 1.07 µM | [14] 15.5 µM and 13.5 µM
not listed: [6] | [8] | [9] | Papain (Carica papaya) | [13]
inactive: all other assays above

O=Nc1c(-c2c(O)[nH]c3cc(Br)ccc23)[nH]c2ccccc12
inactive: [1] | [3] | [5] | [6] | Papain (Carica papaya)
active: [2] 14.7 µM | [10] 21.3 µM | [8] 1.32 µM | [9] 1.32 µM

Clc1ccc2c(N3CCN(CCCN4CCN(c5ccnc6cc(Cl)ccc56)CC4)CC3)ccnc2c1
inactive: [1] | [2] | [5] | [6] | [7] | Papain (Carica papaya) | [8]
